Laboratory results from publication PMC6792352, “Limited Chemical Structural Diversity Found to Modulate Thyroid Hormone Receptor in the Tox21 Chemical Library” (Environmental Health Perspectives, 2019).
Where a name gives a salt, the structure may show the parent alone.

These compounds were tested on thyroid hormone receptor (endogenous TRα and TRβ). Details: read-out: Average AC50 (uM) GH3-TRE-Antag, antagonist mode, 1 nM T3, no GH3 cytotoxicity hit.
Set-up: species or system GH3-TRE-Luc (rat pituitary); GH3-TRE-Luc luciferase reporter, antagonist mode against 1 nM T3, loss of signal, qHTS
`CCC(C)c1cc(C(C)(C)C)c(O)c(C(C)(C)C)c1` (stereo not drawn) [4-(Butan-2-yl)-2,6-di-tert-butylphenol] was tested, and the AC50 was 23.6 µM.
Compound `C=CCCCCCCCCC(=O)O` [10-Undecenoic acid] has an AC50 of 43.6 µM.
Work on `NC(=O)Nc1ccc(Cl)c(Cl)c1` [3,4-Dichlorophenylurea] yielded an AC50 of 52.4 µM.
`CCCCN(CCCC)C(=O)N(CCCC)CCCC` [1,1,3,3-Tetrabutylurea] was tested, and the AC50 was 22.2 µM.
For `CCOC(=O)CS` [Acetic acid,mercapto-,ethylester], the AC50 was 73.6 µM.
Work on `CC(C)CCC[C@@H](C)[C@H]1CC(=O)C2=C3CC[C@H]4C[C@@H](O)CC[C@]4(C)[C@H]3CC[C@@]21C` [Colestolone] yielded an AC50 of 7.21 µM.
Work on `COC(=O)[C@H]1[C@H]2C[C@@H]3c4[nH]c5cc(OC)ccc5c4CCN3C[C@H]2C[C@@H](OC(=O)COc2ccc(OC)cc2)[C@@H]1OC` [Mefeserpine] yielded an AC50 of 21.6 µM.
Work on `COC(=O)N[C@H](C(=O)N[C@@H](Cc1ccccc1)[C@@H](O)CN(Cc1ccc(-c2ccccn2)cc1)NC(=O)[C@@H](NC(=O)OC)C(C)(C)C)C(C)(C)C` [Atazanavir] yielded an AC50 of 19.5 µM.
With `CCOC(=O)n1ccn(C)c1=S` [Carbimazole] the AC50 was greater than 20 µM.
`Cc1oc(C)c(C(=O)Nc2ccccc2)c1C` [Methfuroxam] was tested, and the AC50 was 23.1 µM.
`CC/C=C\CC/C=C/C(OCC)OCC` [(2E,6Z)-1,1-diethoxynona-2,6-diene] gave an AC50 of 61.1 µM.
`NC1CCN(c2nc3c(cc2F)c(=O)c(C(=O)O)cn3-c2ccc(F)cc2F)C1` (stereo not drawn) [Tosufloxacin toluenesulfonic acid] gave an AC50 of 21.1 µM.
For `C=CC(C)(O)CC/C=C(\C)CCC=C(C)C` (stereo not drawn) [trans-Nerolidol], the AC50 was 9.85 µM.
`c1ccc2c(c1)CCc1ccccc1N2` [10,11-Dihydro-5H-dibenz[b,f]azepine] was tested, and the AC50 was 40.6 µM.
For `COc1ccc(CN(CCN(C)C)c2ccccn2)cc1` [Pyrilamine maleate], the AC50 was 32.2 µM.
`CC1(C)[C@H](C(=O)O[C@H](C#N)c2cccc(Oc3ccccc3)c2)[C@@H]1C=C(Br)Br` [Deltamethrin] showed an AC50 of 76.3 µM.
Work on `Cc1ccccc1C(=O)Nc1cccc(OC(C)C)c1` [Mepronil] yielded an AC50 of 48.2 µM.
With `Cc1ccc2nc(N)[nH]c(=O)c2c1Sc1ccncc1` [Nolatrexed dihydrochloride] the AC50 was 4.76 µM.
Work on `C/C=C1/C(=O)C[C@H]2[C@@H]3CCC4=CC(=O)CC[C@]4(C)[C@H]3CC[C@]12C` [Guggulsterone E] yielded an AC50 of 18 µM.
With `O=C(O)Cc1sc(-c2ccccc2)nc1-c1ccc(Cl)cc1` [Fentiazac] the AC50 was greater than 50 µM.
`Nc1ccccc1N` [1,2-Phenylenediamine dihydrochloride] showed an AC50 of 92.5 µM.
`COCC(C)N(C(=O)CCl)c1c(C)csc1C` (stereo not drawn) [Dimethenamid] gave an AC50 greater than 50 µM.
Compound `Oc1ccc(Cc2ccccc2O)cc1` [2-(4-Hydroxybenzyl)phenol] has an AC50 of 63.8 µM.
`C/C=C(C)/C=C/C=C(C)C` [2,6-Dimethyl-2,4,6-octatriene] showed an AC50 greater than 90 µM.
Compound `COC(=O)N(C(=O)N1CO[C@@]2(C(=O)OC)Cc3cc(Cl)ccc3C2=N1)c1ccc(OC(F)(F)F)cc1` [Indoxacarb] has an AC50 of 9.12 µM.
Compound `CC[C@@]1(O)C(=O)OCc2c1cc1n(c2=O)Cc2cc3c(CN(C)C)c(O)ccc3nc2-1` [Topotecan hydrochloride] has an AC50 of 2.45 µM.
With `CCCOc1ccc2nc(NC(=O)OC)sc2c1` [Tioxidazole] the AC50 was 2.52 µM.
`CCCCC(CC)COC(=O)c1ccc(N(C)C)cc1` (stereo not drawn) [2-Ethylhexyl 4-(dimethylamino)benzoate] gave an AC50 of 47.2 µM.
In the case of `COc1ccc(C(CN(C)C)C2(O)CCCCC2)cc1` (stereo not drawn) [Venlafaxine hydrochloride], the AC50 is reported as 71 µM.
`CC(C)N(C(=O)COc1nnc(C(F)(F)F)s1)c1ccc(F)cc1` [Flufenacet] showed an AC50 of 53.2 µM.
`CCCCc1c(C)nc(NCC)nc1OS(=O)(=O)N(C)C` [Bupirimate] gave an AC50 greater than 90 µM.
Work on `Cc1ccccc1CO[C@@H]1C[C@@]2(C(C)C)CC[C@]1(C)O2` (racemic) [Cinmethylin] yielded an AC50 of 38.4 µM.
With `COc1cccc(N(C)C(=S)Oc2ccc3c(c2)CCCC3)n1` [Liranaftate] the AC50 was 39.9 µM.
Work on `Cc1c(COC(=O)[C@@H]2[C@H](/C=C(\Cl)C(F)(F)F)C2(C)C)cccc1-c1ccccc1` (racemic) [Bifenthrin] yielded an AC50 of 17.5 µM.
Compound `c1ccc(Nc2ccccc2)cc1` [Diphenylamine] has an AC50 of 83.1 µM.
In the case of `O=C(Nc1ccc(Cl)c(Cl)c1)C1CC1` [Cypromid], the AC50 is reported as 45.8 µM.
With `CC(=O)[C@@]1(O)CC[C@H]2[C@@H]3C=C(Cl)C4=CC(=O)CC[C@]4(C)[C@H]3CC[C@@]21C` [Chlormadinone] the AC50 was 30.7 µM.
Compound `C=C(C)C(=O)Nc1ccc(Cl)c(Cl)c1` [Chloranocryl] has an AC50 of 55.5 µM.
`CCCC(=O)O[C@]1(C(=O)CCl)[C@@H](C)C[C@H]2[C@@H]3CCC4=CC(=O)C=C[C@]4(C)[C@@]3(F)C(=O)C[C@@]21C` [Clobetasone butyrate] showed an AC50 of 32.9 µM.
